Assay results reported in PubChem BioAssay AID720541 (National Center for Advancing Translational Sciences (NCATS), 2013).
About 420 (32%) of roughly 1,300 compounds were called active. Not shown: some 32% with an inconclusive outcome. Calls follow the shape of the dose curve; as a rule, active = well fitted inhibition curve with a large enough effect; inconclusive = small, poorly fitted or top-dose-only effect; inactive = no such curve, though single readings can be large or run the other way. Some of the results follow. Where a call stands in place of a potency, no number is given.

Target: C-terminal-binding protein 1 (Homo sapiens) (UniProt Q13363)
Test: qHTS for Inhibitors of the Phosphatase Activity of Eya2: Carboxyl-terminal binding protein (CtBP) Counterscreen for Cherry-picked Compounds; also: nearly all actives have a fitted effect of over 65% in size
Settings: purified protein-protein binding, AlphaScreen, 3 h; series mostly up to 46.1 µM
Procedure, shortened: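 Cherry-picked compounds (final 2.5 nM–46 uM) were incubated 2 h at RT with 25 nM CtBP-6xHIS and 25 nM GST-E1A. Alpha beads (20 ug/mL) were then added for 1 h, light-protected; DMSO and E1A peptide inhibitor wells set the normalization.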
Potency is read from the fitted curve at half-maximal effect.

Row | SMILES | Potency
1 | COc1ccc(C(=O)/C=C/Nc2ccc(S(=O)(=O)Nc3nc(C)cc(C)n3)cc2)cc1OC | 12 µM (active)
2 | O=C(CCS(=O)(=O)c1ccc(F)cc1)Nc1nc(-c2ccccn2)cs1 | 8.49 µM (active)
3 | CN(C)c1ccc(/C=C2\C=Cc3ccccc32)c(Cl)c1 | 8.49 µM (active)
4 | Cc1ccc(NC(=O)CN2C(=O)S/C(=C\c3cc(Cl)c(OCC(=O)O)c(Cl)c3)C2=O)cc1 | 15.1 µM (active)
5 | CCc1ccc(NC(=O)COC(=O)c2ccccc2OCC(=O)N(C)C)cc1 | inactive
6 | Fc1cccc(Cc2c(-c3ccco3)nc3ccc(Br)cn23)c1 | inactive
7 | CCc1ccc2[nH]c3nc(SCC(=O)NCC4CCCO4)nnc3c2c1 (stereo not given) | 4.78 µM (active)
8 | Cc1ccc(S(=O)(=O)N2CCOCC2)cc1NC(=O)CSc1nnc2cc(C)c3ccccc3n12 | 13.5 µM (active)
9 | C#Cc1cccc(NC(=O)CSc2nnc(-c3ccc(C(F)(F)F)cn3)o2)c1 | 15.1 µM (active)
10 | Cc1cc(C(=O)COC(=O)c2cccnc2Cl)c(C)n1-c1c(C)n(C)n(-c2ccccc2)c1=O | inactive
11 | CC1Cc2ccccc2N1C(=O)C1CCCN1S(=O)(=O)c1ccc(Cl)cc1 (stereo not given) | inactive
12 | CCc1nc2ccc(C(=O)NCCCN(C)C)cn2c1N(C)Cc1ccc(OC)cc1 | inactive
13 | COc1cc(NS(=O)(=O)c2ccc(N/C=C\C(=O)c3ccc(OC)c(OC)c3)cc2)nc(OC)n1 | 8.49 µM (active)
14 | CCC(=O)N1c2ccc(S(=O)(=O)N3CCN(c4ccc([N+](=O)[O-])cc4)CC3)cc2CC1C (stereo not given) | inactive
15 | COc1cc2c(cc1OC)C(c1ccc([N+](=O)[O-])cc1)NCC2 (stereo not given) | inactive
16 | CN(C)c1ccc(C(=C2C=CC(=[N+](C)C)C=C2)c2c(O)c(S(=O)(=O)[O-])cc3cc(S(=O)(=O)O)ccc23)cc1 | 9.53 µM (active)
17 | COc1ccccc1-c1noc2c1C(=O)N(Cc1cn(-c3ccc(Cl)cc3)nn1)CC2 | inactive
18 | COc1ccc(Br)cc1CNC(=O)c1ccc2c(c1)N(C)CCS2 | inactive
19 | O=c1cc(CSc2ccc(Cl)cc2)nc(-c2ccccn2)[nH]1 | 2.13 µM (active)
20 | COc1ccc(F)cc1-c1cc(NC=O)c2ncc(-c3cccc(C(F)(F)F)c3)n2c1 | inactive
21 | CCc1cnc2ccccc2c1/C=C/c1ccc(N(C)C)cc1 | 10.7 µM (active)
22 | Cc1ccc(-n2nnnc2C(=Cc2ccc(N(C)C)cc2)c2nnnn2-c2ccc(C)cc2)cc1 | inactive
23 | O=c1[nH]c(=O)n(C2C[C@H](O)[C@@H](CO)O2)cc1C(F)(F)F (stereo not given in full) | inactive
24 | Cc1oc2c(Cl)c(Cl)c(O)c(CN(C)C)c2c1C(=O)c1ccc(Cl)cc1 | 15.1 µM (active)

Row | SMILES | Potency
25 | Nc1ccc2c(c1)C(=O)c1cc(N)c(Cl)cc1-2 | inactive
26 | COc1cc2c(cc1OC)-c1cc(Nc3ccc(C)cc3)nc(=O)n1CC2 | 4.26 µM (active)
27 | CCOc1ccc(Nc2cc3n(c(=O)n2)CCc2cc(OC)c(OC)cc2-3)cc1 | 5.36 µM (active)
28 | N/C(=N\OC(=O)c1ccc2ccccc2c1)c1ccncc1 | inactive
29 | CC(=O)Oc1ccc(N2C(=O)c3cccc4c([N+](=O)[O-])ccc(c34)C2=O)cc1 | inactive
30 | COCCNC(=O)c1cccc(OC2CCN(Cc3ccc(F)cc3OC)CC2)c1 | inactive
31 | COCCn1c(C)cc(C(=O)COC(=O)c2ccccc2Br)c1C | inactive
32 | COc1ccc(NC(=O)c2ccc(CN3CCc4ccccc4C3)cc2)c(OC)c1 | inactive
33 | COC(=O)c1ccc(OC(=O)c2cccnc2)cc1 | inactive
34 | Cc1cc(NC(=O)c2cccs2)cc(-c2nc3ncccc3o2)c1O | inactive
35 | COc1ccc(Cl)cc1NC(=O)CCCn1c(=O)c2cccn2c2cccnc21 | inactive
36 | COc1ccc(OC)c(NC(=O)CSc2nc(-c3ccccc3)cc(=O)[nH]2)c1 | inactive
37 | CCOc1ccc(NC(=O)COc2ccc3c(c2)CCC3)cc1OC | inactive
38 | COc1ccc(N(CC(=O)Nc2nc3ccc(C)cc3s2)S(=O)(=O)c2c(C)nn(C)c2C)cc1 | inactive
39 | COc1ccccc1Nc1nc(-c2ccc3c(c2)NC(=O)CO3)cs1 | inactive
40 | NC(=O)c1ccc(NC(=O)COC(=O)/C=C/c2ccc(Br)o2)cc1 | inactive
41 | CS(=O)(=O)c1ccc(-c2nnc(NC(=O)C3=COCCO3)o2)cc1 | inactive
42 | COc1cc(C(C(=O)NC2CCCCC2)N(C(=O)Cc2c[nH]c3ccccc23)c2ccc(C)cc2)cc(OC)c1OC (stereo not given) | inactive
43 | O=C(O)c1ccc(CSc2nc3ccccc3c(=O)n2-c2ccccc2)cc1 | inactive
44 | CC(=O)N1CCN(/[N+]([O-])=N/Oc2ccc([N+](=O)[O-])cc2[N+](=O)[O-])CC1 | inactive
45 | Cc1oc2cc([N+](=O)[O-])c(O)c([N+](=O)[O-])c2c1C(=O)c1ccc(Cl)cc1 | 16.9 µM (active)
46 | Cc1c(CC(=O)NCCCC(=O)O)c(=O)oc2cc3occ(-c4ccccc4)c3cc12 | 13.5 µM (active)
47 | COc1ccc(-c2cc(C3CCNCC3)[nH]n2)cc1 | inactive
48 | CCN(CC)c1ccc(NC(=O)c2ccc3c(c2)c(C)c(C)n3C)cc1 | 10.7 µM (active)

Row | SMILES | Potency
49 | Cc1c(CC(=O)N[C@@H](C)C(=O)O)c(=O)oc2cc3occ(-c4ccccc4)c3cc12 | 6.75 µM (active)
50 | CS(=O)(=O)n1nc(OC(=O)c2cccs2)cc1N | inactive
51 | Brc1ccc(Cn2c(-c3ccc(Br)o3)nc3ccccc32)o1 | inactive
52 | Nc1nc2nn(-c3ccccc3)nc2c(=O)[nH]1 | 6.01 µM (active)
53 | C[C@](N)(Cc1ccc(O)c(O)c1)C(=O)O | inactive
54 | COc1ccc(-c2coc3cc4oc(=O)c(CC(=O)O)c(C)c4cc23)cc1 | 13.5 µM (active)
55 | CCOC(=O)Cc1nnc(NC(=O)CSc2nnc3c(n2)[nH]c2ccccc23)s1 | 15.1 µM (active)
56 | O=C1C(NS(=O)(=O)c2ccc(Br)cc2)=C(N2CCCCC2)C(=O)c2ccccc21 | 13.5 µM (active)
57 | CCSc1nnc(-c2ccc(S(=O)(=O)N3CCOCC3)cc2)n1C | inactive
58 | O=C(NN=C1CCCC1)c1[nH]c2ccc(Br)cc2c1-c1ccccc1 | inactive
59 | Oc1ccccc1C=NC1CCCCC1N=Cc1ccccc1O (stereo not given) | 15.1 µM (active)
60 | c1ccc(-c2ccc(C3=Nn4c(nnc4-c4cc(-c5ccccc5)n[nH]4)SC3)cc2)cc1 | inactive
61 | CCOC(=O)c1cnc2c(C#N)cnn2c1N | 10.7 µM (active)
62 | COc1ccc2c(c1)sc1nc(=O)ccn12 | inactive
63 | Nc1ccc2c(c1Cl)C(=O)c1ccc(N)c(Cl)c1C2=O | 6.01 µM (active)
64 | NC(=O)c1nn2c(C(F)(F)F)cc(-c3ccccc3)nc2c1Br | 10.7 µM (active)
65 | COc1ccc(S(=O)(=O)N2CCCCC2)cc1NC(=O)c1[nH]c(C)c(C(C)=O)c1C | inactive
66 | CCN1CCN(c2nn3c(=O)c4ccccc4nc3c3ccccc23)CC1 | 9.53 µM (active)
67 | COc1cc(NC(=O)CN2C(=O)CSc3ccc(S(=O)(=O)N4CCCC4)cc32)cc(OC)c1 | inactive
68 | Cc1cc(=O)n2nc(N3CCCC(C(=O)Nc4ccc(C)c(C)c4)C3)sc2n1 (stereo not given) | inactive
69 | CCn1c2ccccc2c2cc(NC(=O)COC(=O)c3ccc(NC(=O)CC#N)cc3)ccc21 | inactive
70 | COC(=O)c1ccccc1NC1=C/C(=N\S(=O)(=O)c2cccs2)c2ccccc2C1=O | 1.69 µM (active)
71 | C[C@H](O)[C@@H]1CN2CCc3c([nH]c4ccc(-c5ccc6c(c5)OCO6)cc34)[C@@H]2C[C@@H]1N(C)C(=O)NC1CCCCC1 | inactive
72 | Nc1c(N=Nc2ccc([N+](=O)[O-])cc2)c(S(=O)(=O)O)cc2cc(S(=O)(=O)O)c(/C=C/c3ccccc3)c(O)c12 | 7.57 µM (active)

Row | SMILES | Potency
73 | COc1ccccc1N1CCN(/N=C/C=C\c2ccccc2[N+](=O)[O-])CC1 | 15.1 µM (active)
74 | Cc1ccc(C(=O)Oc2ccc3ccc(=O)oc3c2)cc1 | inactive
75 | Cc1cc(O)c(-c2cc(O)c(C)cc2O)cc1O | inactive
76 | CN(C)CCCN1c2ccc(O)cc2Sc2ccc(Cl)cc21 | 12 µM (active)
77 | COC(=O)c1ccc(NC(=O)CSc2nc(=O)n3cccc(C)c3n2)cc1 | 13.5 µM (active)
78 | COc1cc2c(cc1OC)-c1cc(Nc3ccccc3)nc(=O)n1CC2 | 6.75 µM (active)
79 | O=C(Nc1nc(-c2ccccn2)cs1)c1cccc(S(=O)(=O)N2CCOCC2)c1 | 1.69 µM (active)
80 | O=C(c1cccc(S(=O)(=O)Nc2ccccc2Cl)c1)N1CCN(c2ccccc2O)CC1 | 15.1 µM (active)
81 | N#Cc1c(=O)c2nc(NCc3ccccc3)ncc2n2ccccc12 | 4.26 µM (active)
82 | Cc1c(C(=O)/C=C/N(C)C)nnn1-c1ccc(Cl)cc1Cl | inactive
83 | CCn1nc(C(=O)Nc2nc(-c3ccccn3)cs2)c2ccccc2c1=O | 3.79 µM (active)
84 | CC(C(=O)c1ccc(Br)cc1)[n+]1cccc2ccccc21 (stereo not given) | inactive
85 | CSc1cccc(NC(=O)CCCOc2cc(=O)n(C)c3ccccc23)c1 | inactive
86 | NC(=O)c1c(NC(=O)c2ccc(N3C(=O)CCC3=O)cc2)sc2c1CCCC2 | 0.478 µM (active)
87 | O=C(COc1ccccc1/C=C1/NC(=O)NC1=O)Nc1ccccc1 | inactive
88 | O=C(CSc1ccc2nnc(-c3ccccn3)n2n1)Nc1ccccc1C(F)(F)F | 10.7 µM (active)
89 | COc1ccc(NC(=O)COc2cccc3c2CCN(C)C3=O)c(OC)c1 | 8.49 µM (active)
90 | COc1ccc(C(=O)CC(=O)Nc2ccc([N+](=O)[O-])cc2)cc1 | inactive
91 | O=C(NC1CCCC1)c1cc(=O)[nH]c2ccccc12 | inactive
92 | CC1=C(C(=O)OC(C)C)C(c2ccc(N(C)C)cc2)C2=C(CC(C)(C)CC2=O)N1 (stereo not given) | inactive
93 | COc1cc([C@H]2Oc3cc([C@H]4Oc5cc(O)cc(O)c5C(=O)[C@@H]4O)ccc3O[C@@H]2CO)ccc1O | inactive
94 | COc1ccc(C(=O)C2CCCN(C(=O)c3cccc(N(C)C)c3)C2)cc1OC (stereo not given) | inactive
95 | COc1cc(NC(=O)c2ccccc2Cl)ccc1NC(=O)c1cccs1 | inactive
